Several values for one entry are separate records, joined by “and”; a condition that tells them apart may be missing. Equal values may be shown once. The campaign covered roughly 290,000 compounds. About 2,700 (0.93%) were called active.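 The calls were made as follows: active = inhibition above the screen-wide mean plus 3 SD, computed separately per campaign (cut at about 16% in these data); inactive = the rest.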 The entries come from a sample that favours actives as a whole.
System: Heat shock protein HSP 90 (rabbit reticulocyte lysate; luciferase refolding)
Assay: HSP90 inhibitors, primary screen, cell lysate, luminescence (AID 1789);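 also: 0% = DMSO wells and 100% = 60 µM geldanamycin wells; inhibitors lower the luminescence because luciferase stays unfolded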
Conditions: 3 h, at 5.6 µM, hits give high values

inhibition, active:
O=C1c2ccccc2C(Nc2ccc3c(c2)OCCO3)N1Cc1ccco1 (stereo unspecified) 16.6%
Oc1ccc2ccccc2c1N=Nc1nccs1 16.9%
CCc1ccc2oc(-c3ccc(N)cc3)nc2c1 26.4%
O=C(Cn1c[n+](CC(=O)c2ccc([N+](=O)[O-])cc2)cn1)c1ccc([N+](=O)[O-])cc1 17.4% and 20.8%
COc1cccc2c(C)c(C(=O)O)[nH]c12 30.8%
CC(C)CNC(=O)CC(NCC(C)C)C(=O)O (stereo unspecified) 21.9%
Cc1ccc(-c2cn3cc(C)ccc3n2)cc1 84.1%
COC(=O)c1sc(NC(=O)c2csc3c2CCCC3)nc1C 35.7%
Cc1ccc(Nc2nc(-c3ccc(O)cc3O)cs2)nc1 28.1%
C=CCn1c(C)cc(C2=NNC(=NCC)SC2)c1C 44.5%
O=C(CN1C(=O)c2ccccc2S1(=O)=O)N1CCc2ccccc21 56.6%
Oc1c(C=Nc2cccc3nsnc23)ccc2ccccc12 36.7%
CSCCC(C(=O)NC1=NCCS1)N1C(=O)c2ccccc2C1=O (stereo unspecified) 33.2%
CCN(CC)CCn1c(N)c(S(=O)(=O)c2ccccc2)c2nc3ccccc3nc21 22.7%

inhibition, inactive:
CCOc1ccc(NC(=O)[C@H](C)NC(=O)C2CC(=O)N(c3ccc(OC)cc3)C2)cc1 (stereo partly specified) 2.77%
COc1cc(/C=N/Nc2nn3cnnc3c3ccccc23)cc(OC)c1OC -1.69%
CN(Cc1ccccc1)C(=O)C1CCCN(c2ncnc3c2nc2n3CCCCC2)C1 (stereo unspecified) -4.53%
CN1CCN(CCNC(=O)Nc2ccccc2[N+](=O)[O-])CC1 -4.79%
CCN(C(=O)COc1ccc(C(=O)c2ccccc2)cc1)c1ccccc1 2.9%
COc1ccc(-c2cc(=O)oc3cc(OC(C)C(=O)Nc4ccc(CN5CCOCC5)cc4)ccc23)cc1 (stereo unspecified) -1.3%
COc1ccc(/C=N/NC(=O)c2ccc3c(c2)OCCO3)c(OC)c1 2.94%
COc1cc(OC)cc(C(=O)NCCSCc2ccc(Cl)cc2)c1 2.62%
COc1cc2c(C(=O)O)c(C)n(C)c2c2ccccc12 1.04%
Cc1ccc(C)c(NS(=O)(=O)c2c(C)[nH]c(C)c2C(=O)N2CCCCC2)c1 3.8%
CC(=O)c1ccc(NC(=O)c2cc(-c3cccs3)on2)cc1 -4.55%
O=c1c([N+](=O)[O-])cc(C(F)(F)F)cn1Cc1cccc(Cl)c1 0.02%
COc1cc2c(cc1OC)C(c1ccccc1Br)NC(=O)C2 (stereo unspecified) -0.82%
O=C(NCc1cccnc1)c1ccccc1NC(=O)c1c(F)cccc1F -0.75%
CCOC(=O)C1=C(c2ccccc2)NC(=S)NC1c1ccc(Cl)cc1 (stereo unspecified) 2.24%
COc1ccc(C)cc1NC(=O)CSc1ccc(Cl)cc1 1.35%
O=C(Nc1ccn(Cc2ccccc2)n1)c1cccc(F)c1 11.1%
CC(C)Cc1nnc(NC(=O)CN2C(=O)NC3(CCCCC3)C2=O)s1 -3.19%
COc1ccc(-c2cc(C(=O)N3CCN(c4ccc(F)cc4)CC3)no2)cc1 -0.04%
CN(CC1CCCN(CCc2cccc(C(F)(F)F)c2)C1)C(=O)c1ccc2nc[nH]c2c1 (stereo unspecified) -5.74%
COc1ccc(Sc2nc(-c3ccccc3)ncc2OC)cc1 -2.08%
COc1ccc(N=Nc2c(-c3ccc(OC)cc3)[nH]oc2=O)cc1 0.28%
O=C(Nc1ncc2c(n1)CC(c1ccco1)CC2=O)c1ccc(Cl)cc1 (stereo unspecified) 1.31%
O=C(C1CCN(Cc2ccc(Cl)cc2)CC1)N1CCN(Cc2ccc3c(c2)OCO3)CC1 3.57%
COc1cccc(NC(=O)C/C(C)=N/NC(=O)C2CCCCC2)c1 -2.92%
Cc1cccc(N=C2NN=C(c3c[nH]c4ccccc34)CS2)c1 8.26%
Cc1nc2ccc(C(=O)N/N=C/c3ccc(O)cc3)cc2[nH]1 1.87%
CCN(CC)CCN(C(=O)c1cc(Cl)sc1Cl)c1nc2cc3c(cc2s1)OCO3 0.85%
CCCc1ccc(OCCNC(=O)c2ccco2)cc1 -5.63%
Cc1cccc(C(=O)NCCCN(C)CCCNC(=O)c2cccc(C)c2)c1 -1.31%
COc1ccc(N(CC(=O)Nc2cc(OC)cc(OC)c2)S(=O)(=O)c2c(C)n[nH]c2C)cc1 -1.64%
O=C(Cn1ncc(N2CCCC2)c(Br)c1=O)c1ccc(Cl)cc1 -0.91%
Cc1ccc(NC(=O)c2csc3c2CCCC3)cc1 1.71%
O=C(COC(=O)/C=C/c1cccs1)NC1CCCCC1 1.87%
Clc1ccc(Nc2nc(-c3cccs3)cs2)nc1 6.93%
COCc1cc(=O)[nH]c(-c2ccc(C(F)(F)F)cc2)n1 -1.15%
CCc1ccc(NC(=O)NC(C)c2ccc3c(c2)OCO3)cc1 (stereo unspecified) 1.03%
O=C(OCC(=O)c1c[nH]c2ccccc12)c1cccc(O)c1 -4.88%
O=C(O)CSc1c2c(nc3cc(C(=O)Nc4cccc(C(F)(F)F)c4)ccc13)CCCC2 -0.05%
O=S(=O)(Cc1cc(Cl)nc(-c2cccnc2)n1)c1ccccc1 -1.01%
Cc1ccc2c(=O)cc(C(=O)NCCc3ccc(S(N)(=O)=O)cc3)oc2c1C 0.5%
COc1ccc(-n2ncc3c2CC(C)(C)CC3NC(=O)CCc2c(C)nn(C)c2C)cc1 (stereo unspecified) -4.92%
COC(CNC(=O)c1ccc2c(c1)ncn2-c1cc(C)cc(C)c1)OC -2.44%
Cc1cc(N/C=C\C(=O)c2ccc(Cl)c(Cl)c2)no1 -0.49%
COC(=O)c1ccccc1NC(=O)CSc1n[nH]c(-c2ccncc2)n1 -0.92%
O=C(NC1CCCCCCC1)c1cccs1 -3.45%
CCc1ccc(S(=O)(=O)N/N=C\c2ccc([N+](=O)[O-])o2)cc1 -5.89%
Cc1c(C(=O)N/N=C/c2ccccc2)[nH]c2c([N+](=O)[O-])cccc12 3.21%
COc1ccc(NC(=O)N2CCCC2C(=O)NCc2ccccc2Cl)cc1 (stereo unspecified) -3.61%
Cc1ccc(C)c(OCc2cc(C(=O)N3CCN(c4cnccn4)CC3)no2)c1 -6.08%
C=CCCC(=O)Nc1nc(C)c(-c2csc(Nc3ccc(Cl)cc3)n2)s1 6.06%
CCOC(=O)C1CCN(S(=O)(=O)c2c(C)noc2C)CC1 -1.41%
